The supplement of paper PMC10849652
The full data set covers some 7,900 targets. This sample favours those with a hit. About 0.6% of all pairs of compound and target were hits. Unmarked numbers belong to inactive results.

compound: COc1cc(Nc2ncc3c(n2)-c2ccc(Cl)cc2C(c2c(F)cccc2OC)=NC3)ccc1C(=O)O [alisertib]; assay: log2 fold change, soluble protein after heating vs DMSO (PISA); higher = thermal stabilisation; K562 cells, 10 uM, 30 min; active = over 0.2 and 3.5 SD of the protein, either way, in both replicates (recomputed)
Method in brief: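 Thermal stability values are relative to control samples and come from duplicates. They are expressed as log2 fold changes. For measurement, K562 cells (2×10^6 cells/mL) received 10 μM compound for 30 min, and aliquots were heated for 3 min over 48°C-58°C, pooled, and extracted at 4°C in PBS with 0.5% NP-40. Soluble protein, the supernatant after 21,000xg for 90 min, was quantified by TMTpro 16plex LC-MS/MS with equalised channel sums.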

Sequence of UniProt Q96BW9 (Q96BW9 whole entry, looked up): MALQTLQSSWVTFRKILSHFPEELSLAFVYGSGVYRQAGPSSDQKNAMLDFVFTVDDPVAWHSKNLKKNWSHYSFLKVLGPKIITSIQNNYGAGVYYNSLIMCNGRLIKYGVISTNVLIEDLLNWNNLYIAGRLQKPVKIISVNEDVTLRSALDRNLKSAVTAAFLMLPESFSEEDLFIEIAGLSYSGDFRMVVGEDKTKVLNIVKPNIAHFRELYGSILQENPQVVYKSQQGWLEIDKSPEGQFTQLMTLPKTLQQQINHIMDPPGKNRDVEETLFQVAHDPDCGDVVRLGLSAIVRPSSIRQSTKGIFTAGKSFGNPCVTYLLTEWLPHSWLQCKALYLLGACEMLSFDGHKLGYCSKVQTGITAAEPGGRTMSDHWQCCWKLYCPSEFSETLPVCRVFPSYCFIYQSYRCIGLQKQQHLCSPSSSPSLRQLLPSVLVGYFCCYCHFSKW
Sequence of UniProt Q13501 (Q13501 whole entry, looked up): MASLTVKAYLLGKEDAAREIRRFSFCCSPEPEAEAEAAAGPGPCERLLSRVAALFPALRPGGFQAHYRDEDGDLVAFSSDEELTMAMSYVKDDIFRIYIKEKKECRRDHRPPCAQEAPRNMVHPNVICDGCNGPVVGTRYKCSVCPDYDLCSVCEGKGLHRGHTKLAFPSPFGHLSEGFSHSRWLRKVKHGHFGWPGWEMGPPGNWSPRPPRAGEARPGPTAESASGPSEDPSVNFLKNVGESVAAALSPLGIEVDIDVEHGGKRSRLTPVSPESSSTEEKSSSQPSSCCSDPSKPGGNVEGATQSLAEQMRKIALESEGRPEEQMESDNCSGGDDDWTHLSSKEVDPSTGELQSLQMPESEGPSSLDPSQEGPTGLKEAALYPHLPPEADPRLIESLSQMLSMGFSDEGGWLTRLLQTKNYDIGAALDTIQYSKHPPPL
Sequence of UniProt Q9Y4R8 (Q9Y4R8 whole entry, looked up): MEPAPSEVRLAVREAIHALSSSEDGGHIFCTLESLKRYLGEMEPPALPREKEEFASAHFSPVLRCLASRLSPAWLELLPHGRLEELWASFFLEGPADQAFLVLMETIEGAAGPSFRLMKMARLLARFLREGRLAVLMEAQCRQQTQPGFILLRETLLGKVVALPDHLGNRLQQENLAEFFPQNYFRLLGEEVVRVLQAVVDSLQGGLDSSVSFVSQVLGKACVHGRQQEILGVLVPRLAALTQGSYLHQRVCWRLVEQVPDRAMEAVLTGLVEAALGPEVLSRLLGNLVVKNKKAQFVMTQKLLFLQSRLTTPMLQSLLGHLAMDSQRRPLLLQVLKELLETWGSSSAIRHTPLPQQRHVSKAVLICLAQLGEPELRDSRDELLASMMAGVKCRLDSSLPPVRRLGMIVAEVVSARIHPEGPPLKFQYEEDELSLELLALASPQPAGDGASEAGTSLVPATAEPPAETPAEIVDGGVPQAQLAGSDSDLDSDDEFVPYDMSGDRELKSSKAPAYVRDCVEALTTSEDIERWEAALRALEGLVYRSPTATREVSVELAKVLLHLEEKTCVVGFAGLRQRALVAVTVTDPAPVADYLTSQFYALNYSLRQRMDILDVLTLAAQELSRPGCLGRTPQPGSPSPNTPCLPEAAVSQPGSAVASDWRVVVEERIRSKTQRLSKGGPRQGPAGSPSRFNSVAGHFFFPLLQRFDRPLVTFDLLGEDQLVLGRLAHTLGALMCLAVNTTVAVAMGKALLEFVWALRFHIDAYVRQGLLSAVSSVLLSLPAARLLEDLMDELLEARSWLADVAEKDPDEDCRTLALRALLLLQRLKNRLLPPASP
Sequence of UniProt P36897 (P36897 whole entry, looked up): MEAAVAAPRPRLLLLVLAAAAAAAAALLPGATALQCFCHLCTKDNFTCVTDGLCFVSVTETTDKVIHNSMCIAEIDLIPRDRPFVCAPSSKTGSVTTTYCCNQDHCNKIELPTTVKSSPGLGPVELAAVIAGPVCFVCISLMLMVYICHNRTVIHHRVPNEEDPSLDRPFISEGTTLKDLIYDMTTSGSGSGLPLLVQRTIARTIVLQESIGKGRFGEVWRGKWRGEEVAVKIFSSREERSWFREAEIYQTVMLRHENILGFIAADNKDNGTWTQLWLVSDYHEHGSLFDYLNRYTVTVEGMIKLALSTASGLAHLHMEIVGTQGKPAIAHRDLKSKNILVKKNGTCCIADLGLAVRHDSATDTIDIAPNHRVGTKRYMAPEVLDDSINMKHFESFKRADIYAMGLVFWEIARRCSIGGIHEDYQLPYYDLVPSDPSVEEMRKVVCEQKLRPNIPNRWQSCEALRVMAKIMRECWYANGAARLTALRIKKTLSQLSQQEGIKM
Sequence of UniProt Q96CQ1 (Q96CQ1 whole entry, looked up): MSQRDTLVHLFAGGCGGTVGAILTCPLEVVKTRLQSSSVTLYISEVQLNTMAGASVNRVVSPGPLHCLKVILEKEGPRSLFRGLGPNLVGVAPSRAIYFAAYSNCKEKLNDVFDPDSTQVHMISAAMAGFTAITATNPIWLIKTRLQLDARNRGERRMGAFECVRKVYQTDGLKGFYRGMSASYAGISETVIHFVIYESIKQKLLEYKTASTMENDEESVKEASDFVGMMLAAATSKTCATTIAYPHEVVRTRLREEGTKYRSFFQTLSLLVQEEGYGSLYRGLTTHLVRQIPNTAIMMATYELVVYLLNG
Sequence of UniProt Q9BSF4 (Q9BSF4 whole entry, looked up): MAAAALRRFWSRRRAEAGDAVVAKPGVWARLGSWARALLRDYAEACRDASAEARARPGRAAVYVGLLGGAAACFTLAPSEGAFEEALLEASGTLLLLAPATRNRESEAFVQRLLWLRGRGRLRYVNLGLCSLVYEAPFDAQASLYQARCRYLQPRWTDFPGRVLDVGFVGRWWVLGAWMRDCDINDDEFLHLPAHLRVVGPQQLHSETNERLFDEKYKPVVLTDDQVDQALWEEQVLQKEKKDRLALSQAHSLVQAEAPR
Sequence of UniProt Q92609 (Q92609 whole entry, looked up): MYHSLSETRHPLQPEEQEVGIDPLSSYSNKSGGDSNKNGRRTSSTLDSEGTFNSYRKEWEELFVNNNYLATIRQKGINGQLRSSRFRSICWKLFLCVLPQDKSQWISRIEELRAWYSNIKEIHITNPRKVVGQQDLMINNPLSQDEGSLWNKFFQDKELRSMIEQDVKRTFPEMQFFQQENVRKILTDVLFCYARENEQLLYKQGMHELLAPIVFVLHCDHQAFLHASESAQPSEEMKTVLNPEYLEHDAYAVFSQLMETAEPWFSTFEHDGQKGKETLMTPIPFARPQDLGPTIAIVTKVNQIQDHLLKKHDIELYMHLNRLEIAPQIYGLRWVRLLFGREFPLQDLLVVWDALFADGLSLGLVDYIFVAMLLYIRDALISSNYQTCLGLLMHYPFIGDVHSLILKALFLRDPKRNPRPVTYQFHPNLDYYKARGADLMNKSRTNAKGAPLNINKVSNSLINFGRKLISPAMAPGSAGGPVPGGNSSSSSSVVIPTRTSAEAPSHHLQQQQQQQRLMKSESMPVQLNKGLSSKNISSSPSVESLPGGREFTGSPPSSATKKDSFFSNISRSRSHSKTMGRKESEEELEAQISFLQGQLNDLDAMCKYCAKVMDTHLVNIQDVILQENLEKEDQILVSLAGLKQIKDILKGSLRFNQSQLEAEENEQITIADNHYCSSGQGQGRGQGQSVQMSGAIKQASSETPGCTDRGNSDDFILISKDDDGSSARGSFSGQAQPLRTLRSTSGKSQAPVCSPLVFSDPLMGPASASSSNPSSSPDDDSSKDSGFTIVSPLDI
Sequence of UniProt Q8TC07 (Q8TC07 whole entry, looked up): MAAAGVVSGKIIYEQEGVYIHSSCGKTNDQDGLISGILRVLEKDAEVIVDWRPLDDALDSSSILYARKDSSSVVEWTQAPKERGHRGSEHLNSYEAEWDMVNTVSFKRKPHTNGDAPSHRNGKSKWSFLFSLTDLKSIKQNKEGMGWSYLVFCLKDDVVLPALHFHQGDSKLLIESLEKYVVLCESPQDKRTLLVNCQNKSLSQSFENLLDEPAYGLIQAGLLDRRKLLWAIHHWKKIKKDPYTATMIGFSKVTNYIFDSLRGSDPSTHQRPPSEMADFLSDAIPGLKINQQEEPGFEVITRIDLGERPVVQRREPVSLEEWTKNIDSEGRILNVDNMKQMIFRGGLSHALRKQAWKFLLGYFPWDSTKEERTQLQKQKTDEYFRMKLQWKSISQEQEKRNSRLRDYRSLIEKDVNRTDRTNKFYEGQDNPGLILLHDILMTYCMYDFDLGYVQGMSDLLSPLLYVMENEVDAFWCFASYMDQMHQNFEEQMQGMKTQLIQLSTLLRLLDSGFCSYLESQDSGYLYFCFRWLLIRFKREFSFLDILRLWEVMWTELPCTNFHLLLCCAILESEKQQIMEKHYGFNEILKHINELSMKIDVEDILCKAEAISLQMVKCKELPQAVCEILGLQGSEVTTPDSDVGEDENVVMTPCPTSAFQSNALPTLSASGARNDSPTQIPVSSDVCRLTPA
Sequence of UniProt Q13043 (Q13043 whole entry, looked up): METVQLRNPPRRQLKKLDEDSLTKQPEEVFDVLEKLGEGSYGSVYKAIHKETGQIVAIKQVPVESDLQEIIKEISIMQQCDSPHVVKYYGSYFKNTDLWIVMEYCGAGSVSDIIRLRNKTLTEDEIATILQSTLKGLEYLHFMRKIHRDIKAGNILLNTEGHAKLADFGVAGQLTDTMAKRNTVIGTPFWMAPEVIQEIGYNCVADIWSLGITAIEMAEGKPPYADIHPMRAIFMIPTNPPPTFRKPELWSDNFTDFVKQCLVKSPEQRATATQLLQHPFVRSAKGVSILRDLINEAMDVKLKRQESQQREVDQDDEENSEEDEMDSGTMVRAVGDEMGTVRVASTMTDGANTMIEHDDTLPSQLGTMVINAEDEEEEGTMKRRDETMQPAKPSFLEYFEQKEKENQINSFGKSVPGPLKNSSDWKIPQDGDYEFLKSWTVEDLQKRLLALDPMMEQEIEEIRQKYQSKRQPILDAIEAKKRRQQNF
Sequence of UniProt P30626 (P30626 whole entry, looked up): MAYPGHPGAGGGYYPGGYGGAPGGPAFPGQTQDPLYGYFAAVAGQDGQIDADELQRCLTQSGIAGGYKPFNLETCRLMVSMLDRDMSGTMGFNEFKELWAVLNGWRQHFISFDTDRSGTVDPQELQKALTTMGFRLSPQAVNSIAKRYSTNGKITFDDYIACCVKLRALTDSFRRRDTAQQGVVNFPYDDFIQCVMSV

Target | log2 fold change
TERF2IP (UniProt Q9NYB0) | -0.032
TGFBR1 isoform 2 (UniProt P36897) | -0.05
SLC25A39 (UniProt Q9BZJ4) | 0.123
SLC27A2 (UniProt O14975) | -0.034
STAT5B (UniProt P51692) | -0.038
TBC1D15 isoform 3 (UniProt Q8TC07) | -0.052
TELO2 (UniProt Q9Y4R8) | -0.16
SQSTM1 (UniProt Q13501) | -0.016
TBC1D5 isoform 2 (UniProt Q92609) | -0.021
SRI (UniProt P30626) | -0.035
STAT3 (UniProt P40763) | 0.013
SRPRA (UniProt P08240) | -0.005
TAOK1 (UniProt Q7L7X3) | 0.043
STK26 (UniProt Q9P289) | -0.059
STK4 (UniProt Q13043) | -0.047
STXBP2 isoform 3 (UniProt Q15833) | -0.034
SRPRB (UniProt Q9Y5M8) | -0.021
TIMM29 (UniProt Q9BSF4) | 0.01
SPG11 (UniProt Q96JI7) | 0.388
SLC25A36 (UniProt Q96CQ1) | -0.03
SLC25A42 (UniProt Q86VD7) | 0.012
TAMM41 isoform 3 (UniProt Q96BW9) | 0.019
